Assay outcomes: PubChem BioAssay, several laboratories
Shown are actives, neighbours in structure and some others; about 4.9% of the full set was active somewhere.
MPTP block: mitochondrial permeability transition pore inhibitors, primary screen, biochemical, isolated mouse mitochondria, absorbance. inhibition, % at 10 µM. Ca2+ swelling absorbance, 30 min. 360,000 compounds, 1.4% hits;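 active means inhibition of 50% or more, scaled per plate between neutral and stimulator controls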;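 further: 0% = DMSO wells given calcium and 100% = 1 mM EGTA wells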
HSP90 refold inh: HSP90 inhibitors, primary screen, cell lysate, luminescence | inhibition, % at 5.6 µM | 290,000 compounds, 0.91% hits | Heat shock protein HSP 90 (rabbit reticulocyte lysate; luciferase refolding) | Rabbit reticulocyte lysate, luciferase refolding luminescence, 3 h;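 active means inhibition above the screen-wide mean plus 3 SD, computed separately per campaign, cut at about 16% in these data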;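 further: 0% = DMSO wells and 100% = 60 µM geldanamycin wells; inhibitors lower the luminescence because luciferase stays unfolded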
HSF1 activator: HSF-1 activators, primary screen, NIH3T3-HGL cells, MG132 stress, luminescence, single point; NIH3T3-HGL HSF-1 luciferase reporter, 8 h; 100% = twice DMSO control signal; activation, % at 9 µM; 300,000 compounds, 1.7% hits;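 active means mean replicate activation of at least 50% with a set share of replicates each reaching 50%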;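 further: 0% = median of the neutral control wells and 100% = twice that signal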
dFosB activator: activators of delta FosB homodimer, primary screen, biochemical, fluorescence polarization, TAMRA-CDK5 oligo, single point; Protein FosB (Mus musculus), P13346; purified delta FosB; percent of positive-control signal above neutral wells; activation, % at 25 µM; 340,000 compounds, 0.99% hits; AID 493131, 2011;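 active means mean activation above about 17%, with every replicate also reaching it, limit read from the data, passing the limit was not always enough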
Target sequence (P13346 whole entry, looked up): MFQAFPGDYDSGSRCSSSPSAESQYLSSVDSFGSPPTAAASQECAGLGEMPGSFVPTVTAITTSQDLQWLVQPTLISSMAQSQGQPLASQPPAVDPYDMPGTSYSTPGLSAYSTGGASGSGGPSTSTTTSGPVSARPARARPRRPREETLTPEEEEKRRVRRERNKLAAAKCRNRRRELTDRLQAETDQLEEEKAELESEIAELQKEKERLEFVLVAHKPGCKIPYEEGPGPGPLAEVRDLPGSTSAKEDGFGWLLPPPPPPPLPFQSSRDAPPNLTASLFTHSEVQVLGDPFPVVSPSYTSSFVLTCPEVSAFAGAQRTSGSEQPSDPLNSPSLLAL
HSF1 inhib: HSF1 inhibitors in luciferase reporter cells, primary screen, cell-based, NIH3T3, luminescence; AID 2098, 2009; NIH3T3-HGL HSE-luciferase, MG132-induced, luminescence 8 h; hits give low values; activity change, negative = inhibition, % at 7.5 µM (by protocol); 300,000 compounds, 0.77% hits;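 active means more than half of replicate wells show activity change below -50%, luminescence cut by over half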;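 further: luciferase reports HSF-1 transcriptional activity via heat shock element; 0% = median of DMSO wells and -100% = zero luminescence signal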
Platelet DG rel: inhibitors of platelet dense granule secretion, primary screen, cell-based, MLPCN, human platelets. AID 1663, 2009. human platelet-rich plasma, SFLLRN dense granule ATP release, luminescence. 300,000 compounds, 0.22% hits. inhibition, %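 (compounds screened at 7.5 µM in platelet-rich plasma)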;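 active means mean replicate score, as percent of positive control, at or above 50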
Starred values were filed as active, the others as inactive; ? = inconclusive; nt = no result given.

SMILES	MPTP block	HSP90 refold inh	HSF1 activator	dFosB activator	HSF1 inhib	Platelet DG rel
N/C(=N\N=C\c1ccc(O)cc1)c1nonc1N	0.2	-0.1	16.0	-3.6	12.2	64.5*
Clc1ccc2nc(CSc3nc4ccccc4o3)cn2c1	1.4	7.6	100.5*	-3.8	74.6	-1.6
CCCCNc1cc(NC(C)=O)cc2cc(OC)c(OC)cc12	2.9	2.1	76.3*	-8.3	59.2	-19.6
CCC(C)/C(C)=N/NC(=O)c1ccc(COc2ccc(Cl)c(C)c2)cc1 (stereo not given)	47.3	-5.6	nt	-10.9	nt	nt
CC(=O)Nc1ccc(NC(=O)C(=O)NCC(c2ccco2)N2CCc3ccccc32)cc1 (stereo not given)	-1.3	nt	0.8	0.9	3.8	-0.5
C=CCn1c(=O)c2c3c(sc2n2c(Nc4ccccc4)nnc12)CCCC3	-1.1	-2.8	67.5*	-0.9	43.3	-0.9
N#CC(C(=O)Nc1cccc(Cl)c1)=C1Nc2ccccc2N1	2.4	1.6	13.2	0.0	11.5	1.8
Oc1ccc(Cl)cc1-c1cc(-c2ccco2)[nH]n1	0.3	-1.3	139.8*	-6.3	77.4	-4.5
COC(=O)c1ccc([C@H]2C=C(C(=O)O)O[C@@H](OCc3ccc(CO)cc3)C2)cc1	-0.2	nt	1.4	0.7	1.1	-0.7
CCOc1ccc(C(=O)CCC(=O)NCC(=O)Nc2c(C)cccc2C)cc1	0.3	nt	nt	-11.5	nt	nt
Cc1nn(CC(=O)O)c(=O)c2ccccc12	-0.9	0.6	-6.2	5.7	-8.3	4.9
Cc1ccc(S(=O)(=O)CCC(=O)OCC(=O)NC(=O)c2ccccc2)cc1	-0.4	nt	-1.9	?	-8.9	3.1
Cc1ncoc1C(=O)NC1CCCc2c1cnn2-c1cc(F)cc(F)c1 (stereo not given)	2.8	nt	nt	nt	nt	nt
Cn1nc(C(=O)OCc2ccc(F)cc2)c2ccccc2c1=O	0.2	-3.9	4.2	-14.9	0.0	6.2
Cc1ccc(Cn2nnc(C(=O)Nc3cc(C)ccc3C)c2N)cc1	6.2	-0.5	103.6*	-3.6	61.3	-16.0
CCOc1ccc2sc(NS(=O)(=O)c3ccc(OC)c(OC)c3)nc2c1	-0.6	-1.4	64.4*	-11.1	32.1	-3.2
Cc1nc(Cc2nnc(SCC(=O)N3c4ccccc4NC(=O)C3(C)C)o2)cs1	1.2	nt	nt	nt	nt	nt
C=CCOc1cccc(C(=O)/C=C2/C(=O)Nc3ccccc32)c1	-2.2	1.7	236.3*	-2.1	157.9	5.3
CCOC(=O)CN1CCC(c2cc(-c3ccc(Cl)cc3)n[nH]2)CC1	-0.1	-2.0	51.7*	-17.3	8.5	-13.3
CC1Cc2ccccc2N1C(=O)CSc1ccccc1 (stereo not given)	-1.0	-6.8	26.1	5.9	29.3	-3.0
CC(=O)C1=CCC(c2cccs2)N(S(=O)(=O)c2ccc(C)cc2)C1 (stereo not given)	0.1	nt	nt	nt	nt	nt
CC(=O)N1CCC2(CC1)C/C(=N\NC(=S)Nc1ccccc1C)c1cc(O)ccc1O2	-0.2	1.4	-3.0	-1.7	-12.4	10.7
CCN(CCCNC(=O)CCCCn1c(=O)[nH]c2ccccc2c1=O)c1ccccc1	0.9	7.7	74.4*	-2.9	54.7	-2.5
c1ccc2sc(Nc3nc4cc5c(cc4s3)OCO5)nc2c1	3.9	4.2	75.7*	-2.3	36.9	-5.7
CS(=O)(=O)c1ncc(Cl)c(C(=O)Nc2ccc(N3CCOCC3)cc2)n1	-1.0	0.8	99.7*	-6.5	46.3	3.2
SMILES	MPTP block	HSP90 refold inh	HSF1 activator	dFosB activator	HSF1 inhib	Platelet DG rel
CCCNC(=O)N1CCCC(C(=O)c2cccc(Cl)c2)C1 (stereo not given)	-1.8	2.2	-65.2	-4.3	-53.7*	-0.5
O=C(Cc1sc(-c2ccccc2Cl)nc1-c1ccccc1)Nc1ccccc1	-5.6	0.0	26.6	-34.8	2.7	2.5
Cc1ccc2nc3sc(C(=O)NCc4ccco4)c(N)c3cc2c1	-1.0	1.8	84.6*	9.6	51.8	10.2
Nc1cc(N)nc(SCC(=O)Nc2ccc(Br)cc2Cl)n1	-0.6	nt	61.6*	-4.8	44.3	-0.4
CCC1CCCCN1C(=O)COC(=O)c1cc2ccccc2cc1O (stereo not given)	-0.5	-1.5	83.5*	-5.1	46.1	-6.1
CCCCn1c(N)c(N(CC(C)C)C(=O)c2ccc(-c3ccc(Cl)cc3)o2)c(=O)[nH]c1=O	-0.9	nt	nt	2.4	nt	nt
COc1cccc(/C=N/NC(=O)c2ccoc2C)c1	0.8	6.2	24.4	-0.4	7.8	22.0
Cc1cc(O)c2c(c1)CC1C3CCC4CC(=O)CCC4(C)C3CC(=O)C21C (stereo not given)	0.1	nt	nt	-6.3	nt	nt
COc1ccc2nc(N=Nc3ccc(N(C)C)cc3)sc2c1	7.8	25.5*	nt	1.8	nt	nt
Cc1cccc(Nc2ncnc(N)n2)c1	0.5	-3.2	8.7	0.6	2.5	5.8
c1ccc(-n2cc(CN3CCCC3)c(-c3ccc4c(c3)OCO4)n2)cc1	-0.5	1.8	55.1*	1.8	37.2	-0.7
O=C(NCCc1ccc(Cl)cc1)c1cc(-c2ccncc2)nc2ccccc12	2.3	-4.4	23.2	-5.2	19.4	1.8
CCOc1ccc(-c2ccc(C=O)o2)c([N+](=O)[O-])c1	1.0	0.9	109.0*	-0.9	84.2	-19.6
CN(C)C(CNC(C(=O)Nc1ccc([N+](=O)[O-])cc1Br)c1ccccc1)c1ccccc1 (stereo not given)	5.8	4.1	10.4	-7.6	-9.3	-3.4
CC(C)CNc1ncnc2c1ncn2[C@H]1CN(C2CCCC2)C[C@@H](CO)O1	-0.7	nt	nt	nt	nt	nt
CCN(CC)CCOc1ccc2c(c1)C(=NO)c1cc(OCCN(CC)CC)ccc1-2	0.6	6.2	3.5	55.8*	-6.5	-7.1
COC(=O)c1nc(Cl)c(Cl)c(N)c1Cl	0.3	-2.4	-76.9	-6.4	-72.5*	-7.0
O=C(CCN1C(=O)/C(=C/c2ccccc2F)SC1=S)NC1C=CS(=O)(=O)C1 (stereo not given)	-0.2	6.5	-2.9	-9.9	-3.0	-7.8
CSc1nsc(SCC(=O)NCc2ccccc2)n1	-0.1	1.1	-4.3	3.8	-1.6	-2.7
CC1=Nc2ccccc2/C1=C/c1nc(-c2ccc(C)s2)oc1O	4.4	1.1	58.3*	-5.2	50.6	-1.9
